Measured values: PubChem BioAssay (NCI)
“And” between values parts separate entries of the source, which are not always exact repeats. Identical values can stand only once. The panel holds about 83,000 compounds, 20% with a hit somewhere; the sample as a whole holds those more often.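 Treatment: one concentration, 48 hours, 96-well format. Scoring: percent growth, with anything below 10 considered active.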 The source made the active and inactive calls.

Tests used:
Test in all cases: NCI-60 one-dose screen, 48 h (100 = growth as untreated, 0 = no growth, -100 = all killed)
Settings in all cases: 10 µM unless noted
NCI-H23 lung = tested on: NCI-H23 lung
NCI-H226 lung = tested on: NCI-H226 lung
NCI-H322M lung = tested on: NCI-H322M lung
HOP-62 NSCLC = tested on: HOP-62 NSCLC
NCI-H460 lung = tested on: NCI-H460 lung
HOP-92 NSCLC = tested on: HOP-92 NSCLC
NCI-H522 lung = tested on: NCI-H522 lung
A549/ATCC NSCLC = tested on: A549/ATCC NSCLC
786-0 renal = tested on: 786-0 renal
COLO 205 colon = tested on: COLO 205 colon

Measured: growth

O=C(CCN1CCOCC1)Nc1cccc(-n2cc(-c3ccncc3)c(-c3ccc(Cl)c(O)c3)n2)c1
active: NCI-H522 lung 5.83% | COLO 205 colon 0.424%
inactive: NCI-H23 lung 51.7% | NCI-H226 lung 71% | NCI-H322M lung 60.4% | HOP-62 NSCLC 28% | NCI-H460 lung 17.8% | HOP-92 NSCLC 23.7% | A549/ATCC NSCLC 35.8% | 786-0 renal 11.7%

O=C(O)c1ccccc1Cc1ccc(F)c2ccccc12
inactive: NCI-H23 lung 97.5% and 105% | NCI-H226 lung 107% | NCI-H322M lung 109% and 112% | HOP-62 NSCLC 94.3% and 109% | NCI-H460 lung 109% and 99.2% | HOP-92 NSCLC 74.6% | NCI-H522 lung 94.5% and 89.9% | A549/ATCC NSCLC 101% and 95.3% | 786-0 renal 125% and 110% | COLO 205 colon 101% and 121%

COc1ccc(S(=O)(=O)Nc2cc(Sc3cccc4cccnc34)c(O)c3ccccc23)cc1
active: NCI-H460 lung 4.45% | NCI-H522 lung -39% | COLO 205 colon -60.2%
inactive: NCI-H23 lung 23.7% | NCI-H226 lung 41.2% | NCI-H322M lung 29.9% | HOP-62 NSCLC 45.8% | HOP-92 NSCLC 38.9% | A549/ATCC NSCLC 13.3% | 786-0 renal 28.5%

[2H]C([2H])([2H])Oc1cc(F)ccc1/C=C/C(=O)/C=C(/C=C/c1ccc(F)cc1OC([2H])([2H])[2H])OB(F)F
inactive: NCI-H23 lung 26.2% | NCI-H226 lung 63.4% | NCI-H322M lung 82% | HOP-62 NSCLC 102% | NCI-H460 lung 49.7% | HOP-92 NSCLC 83.2% | NCI-H522 lung 31.4% | A549/ATCC NSCLC 58.3% | 786-0 renal 44.3% | COLO 205 colon 21.3%

CC(=O)N1N=C(c2ccc(Nc3nc(Nc4ccc(F)cc4)nc(Nc4ccc(F)cc4)n3)cc2)CC1c1ccccc1 (stereo not given)
inactive: NCI-H23 lung 90% | NCI-H226 lung 102% | NCI-H322M lung 92.5% | HOP-62 NSCLC 85.9% | NCI-H460 lung 92.3% | HOP-92 NSCLC 58.3% | NCI-H522 lung 89.4% | A549/ATCC NSCLC 86.4% | 786-0 renal 78.5% | COLO 205 colon 68.5%

CCCCC(NC(=O)CN1C(=O)/C(=C/C(C)=C/c2ccccc2)SC1=S)C(=O)O (stereo not given)
inactive: NCI-H23 lung 94.8% | NCI-H226 lung 93.9% | NCI-H322M lung 103% | HOP-62 NSCLC 93% | NCI-H460 lung 102% | HOP-92 NSCLC 62.8% | NCI-H522 lung 93.8% | A549/ATCC NSCLC 98.5% | 786-0 renal 104% | COLO 205 colon 119%

O=C(O)C1C2CCC1C(O)C2 (stereo not given)
inactive: NCI-H23 lung 99.1% and 99.6% | NCI-H226 lung 94.5% | NCI-H322M lung 115% and 97.6% | HOP-62 NSCLC 87.9% and 112% | NCI-H460 lung 112% and 111% | HOP-92 NSCLC 108% and 97.6% | NCI-H522 lung 87.6% and 98.6% | A549/ATCC NSCLC 102% and 100% | 786-0 renal 98.2% and 96.5% | COLO 205 colon 102% and 106%

CCN1C(=O)N(c2ccccc2)C2NC(=S)N(/N=C/C=C/c3ccccc3)C21 (stereo not given)
active: NCI-H226 lung 2.92% | NCI-H460 lung 8.06% | COLO 205 colon -8.16%
inactive: NCI-H23 lung 21.1% | NCI-H322M lung 50.4% | HOP-62 NSCLC 37.9% | HOP-92 NSCLC 28.8% | NCI-H522 lung 14.8% | A549/ATCC NSCLC 24.9% | 786-0 renal 37.2%

CCCCC#Cc1c(/C=C(\CCCC)SCC)n(C)c(=O)[nH]c1=O
inactive: NCI-H23 lung 94.1% | NCI-H226 lung 93.2% | NCI-H322M lung 97.7% | HOP-62 NSCLC 94.8% | NCI-H460 lung 93.8% | HOP-92 NSCLC 82.8% | NCI-H522 lung 79.7% | A549/ATCC NSCLC 83.1% | 786-0 renal 98.5% | COLO 205 colon 108%

COCCn1cc(-c2nc(-c3cn(CCOC)c4ncccc34)cs2)c2ccccc21
inactive: NCI-H23 lung 56.2% | NCI-H226 lung 87.3% | NCI-H322M lung 59.2% | HOP-62 NSCLC 67.8% | NCI-H460 lung 56.6% | HOP-92 NSCLC 66.4% | NCI-H522 lung 53.4% | A549/ATCC NSCLC 70.8% | 786-0 renal 82.9% | COLO 205 colon 18.8%

c1ccc(Cc2cccc[n+]2C(c2ccccc2)c2ccccc2)cc1
inactive: NCI-H23 lung 38.2% | NCI-H226 lung 74.7% | NCI-H322M lung 77.9% | HOP-62 NSCLC 72% | NCI-H460 lung 66.3% | HOP-92 NSCLC 32.5% | NCI-H522 lung 10.2% | A549/ATCC NSCLC 58.5% | 786-0 renal 85.6% | COLO 205 colon 24.4%

Cc1ccc(-c2nc(SCC(=O)c3ccc(C#N)cc3)[nH]c(=O)c2C#N)cc1
inactive: NCI-H23 lung 105% | NCI-H226 lung 110% | NCI-H322M lung 106% | HOP-62 NSCLC 103% | NCI-H460 lung 115% | HOP-92 NSCLC 108% | NCI-H522 lung 82.1% | A549/ATCC NSCLC 98.4% | 786-0 renal 96.1% | COLO 205 colon 88.9%

O=C(NNc1ccccc1)c1ccccc1
inactive: NCI-H23 lung 98.2% and 95.8% | NCI-H226 lung 93% and 105% | NCI-H322M lung 66.8% | HOP-62 NSCLC 99.1% and 47.3% | NCI-H460 lung 85.1% | HOP-92 NSCLC 102% and 95.2% | NCI-H522 lung 48.1% | A549/ATCC NSCLC 72.5% and 64.1% | 786-0 renal 86.1% and 64.6% | COLO 205 colon 95% and 65.3%

CN1CCCc2cc(/C=C3\SC(=S)N(C(Cc4ccc(O)cc4)C(=O)O)C3=O)ccc21 (stereo not given)
inactive: NCI-H23 lung 78% | NCI-H226 lung 99.8% | NCI-H322M lung 108% | HOP-62 NSCLC 109% | NCI-H460 lung 107% | HOP-92 NSCLC 93.8% | NCI-H522 lung 91.5% | A549/ATCC NSCLC 105% | 786-0 renal 99.8% | COLO 205 colon 112%

CC1=CC(C)(C)NC(=S)N1c1ccc(Cl)cc1
inactive: NCI-H23 lung 101% and 99% | NCI-H226 lung 99% and 103% | NCI-H322M lung 98.2% | HOP-62 NSCLC 108% and 102% | NCI-H460 lung 101% and 112% | HOP-92 NSCLC 114% | NCI-H522 lung 93.7% and 92.4% | A549/ATCC NSCLC 98% and 104% | 786-0 renal 99.8% and 97.7% | COLO 205 colon 109% and 100%

N=C(N)c1ccc(-c2ccc(-c3ccc(F)cc3)s2)nc1
active: NCI-H460 lung -13.2% | COLO 205 colon -46.7%
inactive: NCI-H23 lung 81.8% | NCI-H226 lung 72.1% | NCI-H322M lung 66% | HOP-62 NSCLC 80.5% | HOP-92 NSCLC 69.8% | NCI-H522 lung 64% | A549/ATCC NSCLC 59.1% | 786-0 renal 88.7%

CCOC(=O)c1cnn(CC(O)CC)c1NC(=O)NCc1ccccc1C(F)(F)F (stereo not given)
inactive: NCI-H23 lung 92.7% | NCI-H226 lung 106% | NCI-H322M lung 94.5% | HOP-62 NSCLC 90.8% | NCI-H460 lung 110% | HOP-92 NSCLC 93.9% | NCI-H522 lung 70.3% | A549/ATCC NSCLC 94.9% | 786-0 renal 96% | COLO 205 colon 114%

Cc1ccc(-c2nc(C#N)c(S(=O)(=O)N(C)C)o2)cc1
active: NCI-H522 lung -0.0776%
inactive: NCI-H23 lung 89.2% | NCI-H226 lung 103% | NCI-H322M lung 91.1% | HOP-62 NSCLC 96.7% | NCI-H460 lung 110% | HOP-92 NSCLC 103% | A549/ATCC NSCLC 102% | 786-0 renal 96.4% | COLO 205 colon 16.7%

O=S(=O)(O)c1ccc(N=Nc2ccc(N=Nc3cccc4ccccc34)c(S(=O)(=O)O)c2)cc1
inactive: NCI-H23 lung 91.5% | NCI-H226 lung 90.1% | NCI-H322M lung 102% | HOP-62 NSCLC 107% | NCI-H460 lung 98.9% | HOP-92 NSCLC 83.4% | NCI-H522 lung 103% | A549/ATCC NSCLC 109% | 786-0 renal 107% | COLO 205 colon 100%

CCOC(=O)c1nc2c3ccccc3cnn2c1C(=O)c1ccc(OC)cc1
inactive: NCI-H23 lung 84.4% | NCI-H226 lung 81.9% | NCI-H322M lung 101% | HOP-62 NSCLC 77.4% | NCI-H460 lung 103% | HOP-92 NSCLC 86.5% | NCI-H522 lung 95.2% | A549/ATCC NSCLC 87.2% | 786-0 renal 102% | COLO 205 colon 97.5%

CCc1c2c(nc3ccc(OCc4ccc(B5OC(C)(C)C(C)(C)O5)cc4)cc13)-c1cc3c(c(=O)n1C2)COC(=O)[C@]3(O)CC
inactive: A549/ATCC NSCLC 10.8% | 786-0 renal 10.6% | COLO 205 colon 18.8%
active: NCI-H23 lung -23.1% | NCI-H226 lung -44% | NCI-H322M lung 6.44% | HOP-62 NSCLC -4.19% | NCI-H460 lung 1.68% | HOP-92 NSCLC -9.71% | NCI-H522 lung 3.47%

CN1CCN(C(=O)OCc2nc3c(N4CCOCC4)nc(Cl)nc3n2C)CC1
inactive: NCI-H322M lung 53.7% | HOP-62 NSCLC 47.3% | A549/ATCC NSCLC 25.1%
active: NCI-H23 lung -1.07% | NCI-H226 lung -60.8% | NCI-H460 lung 6.7% | HOP-92 NSCLC -32% | NCI-H522 lung -38.8% | 786-0 renal -95.5% | COLO 205 colon -30.8%

CC[C@@H]1NC(=O)[C@H]([C@H](O)[C@H](C)C/C=C/c2ccc(CN3C(=O)C(C)=C(C)C3=O)cc2)N(C)C(=O)[C@H](C(C)C)N(C)C(=O)[C@H](CC(C)C)N(C)C(=O)[C@H](CC(C)C)N(C)C(=O)[C@@H](C)NC(=O)[C@H](C)NC(=O)[C@H](CC(C)C)N(C)C(=O)[C@H](C(C)C)NC(=O)[C@H](CC(C)C)N(C)C(=O)CN(C)C1=O
inactive: NCI-H23 lung 82.6% | NCI-H226 lung 65% | NCI-H322M lung 65.7% | HOP-62 NSCLC 70.7% | NCI-H460 lung 80.7% | HOP-92 NSCLC 68.8% | NCI-H522 lung 61.9% | A549/ATCC NSCLC 58.1% | 786-0 renal 97.6% | COLO 205 colon 72.8%

Cc1ccc(C(=O)Nc2nc3c(s2)CN(Cc2ccccc2)CC3)cn1
inactive: NCI-H23 lung 80.5% | NCI-H226 lung 88.8% | NCI-H322M lung 92.9% | HOP-62 NSCLC 88.5% | NCI-H460 lung 101% | HOP-92 NSCLC 97.5% | NCI-H522 lung 65.9% | A549/ATCC NSCLC 75.4% | 786-0 renal 85.1% | COLO 205 colon 87.4%
